{"source": "PubChem BioAssay AID504834", "about": "(National Center for Advancing Translational Sciences (NCATS), 2011)", "note": "Out of some 320,000 compounds screened, about 22,000 (6.9%) were called active. Roughly 27% stayed inconclusive and do not appear here. Calls come from the whole dose curve; as a rule, active = well fitted inhibition curve with a large enough effect; inconclusive = small, poorly fitted or top-dose-only effect, or another doubt; inactive = no such curve, though single readings can be large or run the other way. The full list was thinned out, with actives kept by preference. % is set by controls: 0 for no effect and ±100 for the full control effect; potency is the fitted concentration of half-maximal effect."}
{"assay": "Primary qHTS for delayed death inhibitors of the malarial parasite plastid, 96 hour incubation", "conditions": "P. falciparum luciferase reporter growth; series mostly up to 28.7 µM; activity change, negative = inhibition: at the top concentration", "outline": "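96 h incubation, 37 C, 5% CO2, of luciferase-reporter P. falciparum-infected RBCs (2% hematocrit, 0.05% parasitemia final) with test compounds; endpoint luminescence.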"}
{"smiles": "CCCCC(=O)Nc1c2c(nn1-c1ccc([N+](=O)[O-])cc1)CS(=O)(=O)C2", "activity change, negative = inhibition": "14.9% (inactive)"}
{"smiles": "COc1ccc(Nc2cc(=O)oc3ccccc23)cc1", "Potency": "2.62 µM (active)"}
{"smiles": "Fc1ccc(-c2ccc(NCCN3CCOCC3)nn2)cc1", "activity change, negative = inhibition": "15.4% (inactive)"}
{"smiles": "CCOC(=O)C1(CCOc2ccccc2)CCN(C(=O)c2cncs2)CC1", "Potency": "9.28 µM (active)"}
{"smiles": "O=C(NCc1ccco1)C1CCCN(S(=O)(=O)c2cccc3nonc23)C1", "note": "(stereo unspecified)", "activity change, negative = inhibition": "22% (inactive)"}
{"smiles": "Cc1ccc(-c2csc(N3CCN(c4cc5c(cc4Cl)nc(-c4ccncc4)n5CCOCCO)CC3)n2)cc1", "Potency": "5.86 µM (active)"}
{"smiles": "O=C(COC(=O)Cn1[nH]c(=O)c2ccccc2c1=O)Nc1ncc(Cl)cc1Cl", "activity change, negative = inhibition": "25.8% (inactive)"}
{"smiles": "COc1cc(OC)cc(-c2nc3nc(C)c(CCC(=O)NCc4ccco4)c(C)n3n2)c1", "activity change, negative = inhibition": "24.9% (inactive)"}
{"smiles": "CN(CC(=O)Nc1c(Cl)cccc1Cl)C(=O)c1ccncc1", "activity change, negative = inhibition": "41.8% (inactive)"}
{"smiles": "Cc1ccc(S(=O)(=O)N(C)C)cc1NC(=O)C(C)OC(=O)c1ccc2ccccc2n1", "note": "(stereo unspecified)", "activity change, negative = inhibition": "4.57% (inactive)"}
{"smiles": "O=C(N/C(=C/c1ccc(Cl)cc1)C(=O)N1CCCCC1)c1ccco1", "activity change, negative = inhibition": "-0.335% (inactive)"}
{"smiles": "O=C(O)CSc1c2c(nc3cc(C(=O)Nc4cccc(C(F)(F)F)c4)ccc13)CCCC2", "activity change, negative = inhibition": "-27% (inactive)"}
{"smiles": "Nn1c(Cc2cccc3ccccc23)nnc1SCC(=O)N1CC(=O)Nc2ccccc21", "activity change, negative = inhibition": "-8.39% (inactive)"}
{"smiles": "COc1ccc(C(=O)Nc2c(N)nc(SCC(=O)Nc3ccc(C(C)=O)cc3)[nH]c2=O)cc1", "activity change, negative = inhibition": "-14.7% (inactive)"}
{"smiles": "N/C(=N\\OC(=O)N1c2ccccc2Sc2ccccc21)c1ccc(Br)cc1", "Potency": "10.4 µM (active)"}
{"smiles": "Cc1cc(O)c(C2(O)C(=O)Nc3ccccc32)cc1C", "note": "(stereo unspecified)", "activity change, negative = inhibition": "27% (inactive)"}
{"smiles": "O=C(NCC(=O)N1CCCC(C(F)(F)F)C1)c1ccccc1F", "note": "(stereo unspecified)", "activity change, negative = inhibition": "76.3% (inactive)"}
{"smiles": "Cn1nnnc1SCC(=O)Nc1nc2ccccc2s1", "activity change, negative = inhibition": "13.8% (inactive)"}
{"smiles": "COc1ccc(S(=O)(=O)N(C)CC(=O)N2CCCC2)cc1", "activity change, negative = inhibition": "-10.3% (inactive)"}
{"smiles": "CCN(CC(=O)Nc1cc(Cl)ccc1C)C(=O)Cn1c(=O)cnc2ccccc21", "activity change, negative = inhibition": "36.2% (inactive)"}
{"smiles": "CCOC(=O)C1CCCN(C(=O)/C=C/c2ccc(OC)cc2)C1", "note": "(stereo unspecified)", "activity change, negative = inhibition": "35.4% (inactive)"}
{"smiles": "Cc1cccc(NC(=O)c2cccc(C(F)(F)F)c2)c1", "activity change, negative = inhibition": "4.71% (inactive)"}
{"smiles": "COc1ccc(C2CC(c3cccs3)=NN2C(=O)CSc2nnc(N)s2)cc1OC", "note": "(stereo unspecified)", "Potency": "10.4 µM (active)"}
{"smiles": "COc1ccccc1CNC(=O)CCCN1C(=O)NC2(CCCC2)C1=O", "activity change, negative = inhibition": "-3.02% (inactive)"}
{"smiles": "C=CCSc1nc2c(c(=O)[nH]c(=O)n2C)n1Cc1ccccc1", "activity change, negative = inhibition": "22.8% (inactive)"}
{"smiles": "Cc1ccccc1N1CCN(Cc2nc(Cc3ccccc3F)no2)CC1", "activity change, negative = inhibition": "34.5% (inactive)"}
{"smiles": "Cc1sc2nc(SCCO)n(-c3ccccc3)c(=O)c2c1C", "Potency": "10.4 µM (active)"}
{"smiles": "Cc1cc(-c2n[nH]c(=S)n2/N=C/C(Br)=C/c2ccccc2)n[nH]1", "activity change, negative = inhibition": "0% (inactive)"}
{"smiles": "CC(=O)Nc1ccc(NC(=O)CCN2C(=O)C3CC=CCC3C2=O)cc1", "note": "(stereo unspecified)", "activity change, negative = inhibition": "7.9% (inactive)"}
{"smiles": "Cc1cc(=O)oc2cc(OCC(=O)Nc3nnc(C4CC4)s3)ccc12", "activity change, negative = inhibition": "24.1% (inactive)"}
{"smiles": "Cc1ccccc1NC(=O)CCNS(=O)(=O)c1ccc2[nH]c(=O)oc2c1", "activity change, negative = inhibition": "-22.6% (inactive)"}
{"smiles": "Cc1ccc(S(=O)(=O)N(C)C)cc1NC(=O)c1ccc(-n2cncn2)c([N+](=O)[O-])c1", "activity change, negative = inhibition": "-7.86% (inactive)"}
{"smiles": "Cc1sc(NC(=O)c2ccc3ncsc3c2)c(C(N)=O)c1C", "activity change, negative = inhibition": "202% (inactive)"}
{"smiles": "O=C(Nc1ccc(N2CCN(C(=O)C3CC3)CC2)cc1)c1cccs1", "activity change, negative = inhibition": "-4.99% (inactive)"}
{"smiles": "CCn1c(SCC(=O)N/N=C/c2ccccc2OCC(=O)O)nnc1-c1ccc(C(C)(C)C)cc1", "activity change, negative = inhibition": "2.33% (inactive)"}
{"smiles": "CCOc1ccc(S(=O)(=O)N2CCC(c3ccccc3)CC2)cc1C(=O)O", "activity change, negative = inhibition": "12.8% (inactive)"}
{"smiles": "Cc1ccc(NC(=O)CCC(=O)c2ccc(Br)cc2)cc1", "activity change, negative = inhibition": "37% (inactive)"}
{"smiles": "COCCNC(=O)NC(=O)COC(=O)C1(c2ccc(Cl)cc2)CC1", "activity change, negative = inhibition": "23.1% (inactive)"}
{"smiles": "O=C(Nc1nc(-c2ccc(-c3ccccc3)cc2)cs1)c1cnccn1", "activity change, negative = inhibition": "58.2% (inactive)"}
{"smiles": "COc1ccc(S(=O)(=O)n2nc(C)c(S(=O)(=O)N3CCOCC3)c2C)cc1", "activity change, negative = inhibition": "-11.4% (inactive)"}
{"smiles": "COc1cc(C(=O)NN(CCC#N)C2=NS(=O)(=O)c3ccccc32)cc(OC)c1OC", "activity change, negative = inhibition": "-9.76% (inactive)"}
{"smiles": "O=C1[C@H]2[C@@H](c3ccc(Cl)cc3)N3C(=O)N(c4cccc(F)c4)C(=O)[C@@]3(Cc3ccccc3)[C@H]2C(=O)N1C1CCCCC1", "Potency": "8.28 µM (active)"}
{"smiles": "O=C(NCCCn1ccnc1)Nc1ccc(Cl)cc1Cl", "activity change, negative = inhibition": "-24.9% (inactive)"}
{"smiles": "O=C(COC(=O)c1ccccn1)NNC(=O)c1ccc([N+](=O)[O-])cc1", "activity change, negative = inhibition": "0.85% (inactive)"}
{"smiles": "Cc1ccc(C(=O)N/C(=C\\c2cn(S(=O)(=O)N(C)C)c3ccccc23)C(=O)N2CCCC2)cc1", "activity change, negative = inhibition": "0% (inactive)"}
{"smiles": "O=C(Nc1ccccc1)Nc1ccc(C(F)(F)F)cn1", "activity change, negative = inhibition": "38.6% (inactive)"}
{"smiles": "Fc1ccccc1/C=C1\\CCCC2=C1Nc1ncnn1C2c1ccccc1F", "note": "(stereo unspecified)", "Potency": "1.04 µM (active)"}
{"smiles": "COc1ccc(CC(NC(C)=O)C(=O)NC2CCN(C(=O)c3ccc(Cl)cc3)CC2)cc1", "note": "(stereo unspecified)", "activity change, negative = inhibition": "3.33% (inactive)"}
{"smiles": "O=C(Nc1cccc(Cl)c1N1CCOCC1)c1ccc2c(c1)OCCO2", "activity change, negative = inhibition": "47.9% [at 5.75 µM] (inactive)"}
{"smiles": "CCCCNC(=S)N/N=C1\\CCCCc2ccccc21", "Potency": "9.28 µM (active)"}
{"smiles": "CCOC(=O)C(C)N(c1ccccc1Cl)S(C)(=O)=O", "note": "(stereo unspecified)", "activity change, negative = inhibition": "7.23% (inactive)"}
{"smiles": "CCN(CC(=O)NCc1cccs1)C(=O)c1cccc(S(=O)(=O)Nc2ccccc2OC)c1", "activity change, negative = inhibition": "15.4% (inactive)"}
{"smiles": "O=[N+]([O-])c1ccc(N2CCN(CC(O)COc3ccccc3)CC2)cc1", "note": "(stereo unspecified)", "activity change, negative = inhibition": "17.6% (inactive)"}
{"smiles": "Cc1cccc(NC(=O)N2CCCCCC2)c1C", "activity change, negative = inhibition": "95.6% (inactive)"}
{"smiles": "N#CC1=C(N)N(c2ccccc2)C2=C(C(=O)CCC2)C1c1ccccc1", "note": "(stereo unspecified)", "Potency": "2.08 µM (active)"}
{"smiles": "CCCCn1c(N)c(N(CCOC)C(=O)COc2c(C)cccc2C)c(=O)[nH]c1=O", "activity change, negative = inhibition": "-1.63% (inactive)"}
{"smiles": "O=C(NCc1ccc2c(c1)OCO2)C(=O)NCC1OCCN1S(=O)(=O)c1ccc(F)cc1", "note": "(stereo unspecified)", "activity change, negative = inhibition": "-14.7% (inactive)"}
{"smiles": "Cc1ccc(NC(=O)CN(C)C(=O)COC(=O)C(C)(C)Oc2ccc(Cl)cc2)cc1", "activity change, negative = inhibition": "47.3% (inactive)"}
{"smiles": "CCN(CC(=O)Nc1c(F)cccc1F)C(=O)c1ccc(-c2ccccc2)cc1", "activity change, negative = inhibition": "48.3% (inactive)"}
{"smiles": "CC(C)C[C@H](NC(=O)C1CCC(CNC(=O)[C@@H]2CCCN2C(=O)OC(C)(C)C)CC1)C(=O)O", "note": "(stereo partly specified)", "activity change, negative = inhibition": "2.05% (inactive)"}
{"smiles": "COc1cc2c(cc1O)[C@H](Cc1ccc(Oc3cc(C[C@@H]4NCCc5cc(OC)c(O)cc54)ccc3O)cc1)NCC2", "Potency": "0.415 µM (active)"}
{"smiles": "Cc1cc(=O)oc2c(C)c(OCC(=O)NCCc3ccc(S(N)(=O)=O)cc3)ccc12", "activity change, negative = inhibition": "0% (inactive)"}
{"smiles": "COc1ccccc1NC(=O)CSc1nnc(CNC(=O)c2ccccc2F)o1", "Potency": "1.65 µM (active)"}
{"smiles": "CCOCCn1c(-c2ccccc2)nc2ccccc21", "activity change, negative = inhibition": "4.72% (inactive)"}
{"smiles": "O=C(Nc1cccc(Cl)c1)C1CCCN(c2cnccn2)C1", "note": "(stereo unspecified)", "activity change, negative = inhibition": "28.4% (inactive)"}
{"smiles": "O=C(CSc1nc2ccccc2[nH]1)Nc1nc(-c2ccccc2)c(-c2ccccc2)o1", "Potency": "13.1 µM (active)"}
